Experimental data published in ChEMBL document CHEMBL3433997, “St. Jude Leishmania screening dataset” (2016).

How the values were obtained:
Type in all cases: functional
[1] = molecular target: Solute carrier family 2, facilitated glucose transporter member 1 (Homo sapiens) (UniProt P11166); test: ST_JUDE_LEISH: Cytotoxicity at 2uM final concentration against transgenic Leishmania Mexicana promastigotes LmGLUT1 that are glucose transport deficient and complemented with the human glucose transporter GLUT1. Activity is measured by DNA content using SYBR green in vitro
[2] = molecular target: Hexose transporter 1 (Plasmodium falciparum) (UniProt O97467); test: ST_JUDE_LEISH: Cytotoxicity at 2uM final concentration against transgenic Leishmania Mexicana promastigotes LmPfHT that are glucose transport deficient and complemented with the Plasmodium falciparum hexose transporter. Activity is measured by DNA content using SYBR green in vitro
[3] = molecular target: Glucose transporter (Leishmania mexicana) (UniProt O61059); test: ST_JUDE_LEISH: Cytotoxicity at 2uM final concentration against transgenic Leishmania Mexicana promastigotes LmGT2 that are glucose transport deficient and complemented with the L. Mexicana glucose transporter 2. Activity is measured by DNA content using SYBR green in vitro

Chain of Solute carrier family 2, facilitated glucose transporter member 1 (Homo sapiens) (P11166 whole entry): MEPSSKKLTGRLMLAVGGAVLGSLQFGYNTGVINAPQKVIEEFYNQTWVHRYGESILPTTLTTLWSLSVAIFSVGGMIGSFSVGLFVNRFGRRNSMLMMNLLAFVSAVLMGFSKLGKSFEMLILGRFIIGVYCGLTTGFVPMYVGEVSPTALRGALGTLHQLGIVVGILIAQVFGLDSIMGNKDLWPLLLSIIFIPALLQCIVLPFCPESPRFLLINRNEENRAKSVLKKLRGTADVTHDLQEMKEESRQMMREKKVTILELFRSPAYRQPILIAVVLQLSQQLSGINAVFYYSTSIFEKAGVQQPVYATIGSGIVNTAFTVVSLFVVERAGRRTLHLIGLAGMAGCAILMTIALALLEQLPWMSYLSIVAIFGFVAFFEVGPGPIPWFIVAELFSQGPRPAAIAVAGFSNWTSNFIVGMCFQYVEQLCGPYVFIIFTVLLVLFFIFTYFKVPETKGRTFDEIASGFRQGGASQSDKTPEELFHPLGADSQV

Row | Compound | inhibition [1] [%] | inhibition [2] [%] | inhibition [3] [%]
1 | N#Cc1ccc(-c2ccc(C(=O)NCCCCN3CCC(c4ccc5c(c4OCC(N)=O)CCCC5)CC3)nc2)cc1 | 3.35 | 0.86 | 2.97
2 | O=C(/C=C/c1ccc(Cl)c(Cl)c1)NCCCCCN1CCC(NC(=O)Nc2cccc(Cl)c2Cl)CC1 | -2.33 | -0.39 | 6
3 | c1ccc(CNc2nc(NCCc3c[nH]cn3)nc(N3CCCC4CCCCC43)n2)cc1 (stereo not given) | -1.84 | -0.22 | -1.46
4 | COC(=O)c1cccc(CNCc2ccc(-c3cccc(-c4nc5cccc(C)c5[nH]4)c3)cc2)c1 | -0.37 | -1.65 | -2.21
5 | NCC1CCCN1Cc1ccc(-c2ccc(-c3nc4cc(F)ccc4[nH]3)cc2)cc1 (stereo not given) | 8.49 | 5.64 | 4.54
